# Source: ChEMBL document CHEMBL3988442, “University of Dundee, Small-Polar-MMV Screening Library” (2021)
# For some of these results: Entries with a potency or affinity are not part of this list.
# Legend:
# Set-up in all cases: scale not given: direction of the effect not stated beside the values
# [1] = molecular target: Protein translocase subunit SecA (Escherichia coli (strain K12)) (UniProt P10408); assay: Assay to Identify E. coli SecA ATPase Inhibitors; assay type: functional; details: 30 µM
# [2] = molecular target: T1, Ubiquitin-activating enzyme e1, putative (Leishmania donovani (strain BPK282A1)) (UniProt E9BSI1); assay: Leishmania donovani Ubiquitin Activating Enzyme (LdE1); assay type: functional; details: 30 µM
# T1 sequence (whole entry): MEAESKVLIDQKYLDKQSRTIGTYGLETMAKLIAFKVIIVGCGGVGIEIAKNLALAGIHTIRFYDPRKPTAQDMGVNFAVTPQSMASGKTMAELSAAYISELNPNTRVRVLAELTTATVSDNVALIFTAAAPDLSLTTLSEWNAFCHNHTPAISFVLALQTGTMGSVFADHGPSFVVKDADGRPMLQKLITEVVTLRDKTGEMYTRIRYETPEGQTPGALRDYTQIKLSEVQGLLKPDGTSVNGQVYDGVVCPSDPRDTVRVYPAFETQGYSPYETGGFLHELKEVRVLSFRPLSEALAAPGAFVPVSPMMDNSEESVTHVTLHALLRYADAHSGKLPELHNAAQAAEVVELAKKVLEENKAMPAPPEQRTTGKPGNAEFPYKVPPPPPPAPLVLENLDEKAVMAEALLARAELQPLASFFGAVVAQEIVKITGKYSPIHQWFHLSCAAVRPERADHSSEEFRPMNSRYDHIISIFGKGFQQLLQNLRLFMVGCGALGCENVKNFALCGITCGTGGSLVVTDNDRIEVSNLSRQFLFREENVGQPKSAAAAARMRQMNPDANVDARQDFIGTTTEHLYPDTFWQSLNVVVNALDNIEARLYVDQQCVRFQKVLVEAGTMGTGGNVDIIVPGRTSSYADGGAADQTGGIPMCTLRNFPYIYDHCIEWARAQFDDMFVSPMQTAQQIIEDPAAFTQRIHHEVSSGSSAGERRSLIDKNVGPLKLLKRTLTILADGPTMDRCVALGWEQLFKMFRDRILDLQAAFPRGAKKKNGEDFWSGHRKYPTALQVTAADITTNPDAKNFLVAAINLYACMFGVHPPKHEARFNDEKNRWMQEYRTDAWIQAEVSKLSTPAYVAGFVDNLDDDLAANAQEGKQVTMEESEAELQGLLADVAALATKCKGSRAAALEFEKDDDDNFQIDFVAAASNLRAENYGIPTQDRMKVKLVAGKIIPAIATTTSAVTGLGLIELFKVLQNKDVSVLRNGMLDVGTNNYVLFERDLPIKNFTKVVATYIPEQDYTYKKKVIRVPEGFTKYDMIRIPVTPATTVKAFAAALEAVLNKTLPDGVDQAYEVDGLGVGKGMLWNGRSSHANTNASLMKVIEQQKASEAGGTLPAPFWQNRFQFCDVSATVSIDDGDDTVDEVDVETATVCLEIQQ
# [3] = molecular target: AMP-activated protein kinase, AMPK (Homo sapiens) (UniProt P54646+O43741+P54619+Q9UGJ0+Q9Y478+Q13131+Q9UGI9); assay: AMP-dependent Kinase enzyme assay. An in vitro enzyme assay that detects ADP turnover that is directly proportional to AMPK activity. This uses naive AMPK that is activated during the assay with MK-8722; assay type: functional; details: 30 µM
# [4] = molecular target: Sialic acid-binding Ig-like lectin 9 (Homo sapiens) (UniProt Q9Y336); assay: Hs-Siglec9 ALPHAscreen SOP 20170721; details: 10 µM
# [5] = system: Trypanosoma cruzi; assay: Trypanosoma cruzi phosphomannomutase and mannose-1-phosphate guanylyltransferase assay; assay type: functional; details: 10 µM
# [6] = molecular target: T2, Arginase-2, mitochondrial (Homo sapiens) (UniProt P78540); assay: in vitro enzyme assay to detect the production of urea directly proportional to the activity of Arginase II; assay type: functional; details: 33.3 µM; also: in the data most compounds retested in dose-response had high values
# T2 sequence (whole entry): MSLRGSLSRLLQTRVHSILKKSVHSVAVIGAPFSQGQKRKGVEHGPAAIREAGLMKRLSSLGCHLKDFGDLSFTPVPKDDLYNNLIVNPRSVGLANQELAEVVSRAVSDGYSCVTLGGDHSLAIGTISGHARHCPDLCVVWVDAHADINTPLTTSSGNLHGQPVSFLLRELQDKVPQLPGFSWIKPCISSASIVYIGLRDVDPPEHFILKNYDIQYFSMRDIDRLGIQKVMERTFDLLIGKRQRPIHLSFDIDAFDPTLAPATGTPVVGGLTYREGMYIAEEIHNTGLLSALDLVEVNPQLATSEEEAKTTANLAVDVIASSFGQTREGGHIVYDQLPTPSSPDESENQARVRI
# [7] = molecular target: T3, Proteasome subunit beta (Trypanosoma cruzi) (UniProt O96673); assay: Trypanosoma cruzi proteasome chymotrypsin-like activity (TcProtChymo) assay.; also: in the data most compounds retested in dose-response had high values; assay type: functional; details: 9.37 µM
# T3 sequence (whole entry): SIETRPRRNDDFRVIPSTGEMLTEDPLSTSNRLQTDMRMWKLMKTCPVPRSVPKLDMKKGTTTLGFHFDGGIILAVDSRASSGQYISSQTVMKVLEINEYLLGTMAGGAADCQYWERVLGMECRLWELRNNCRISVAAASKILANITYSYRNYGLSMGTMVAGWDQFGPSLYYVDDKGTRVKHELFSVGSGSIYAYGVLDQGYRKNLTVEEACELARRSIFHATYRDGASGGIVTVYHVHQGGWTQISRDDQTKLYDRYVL
# [8] = organism: Homo sapiens; assay: To identify inhibition of the IFN signalling (Jak-Stat) pathway via expression of an eGFP reporter gene under the control of an IFN-stimulated response element (ISRE) containing MxA promoter.; assay type: functional; details: 30 µM
# [9] = molecular target: T4, Tyrosyl-tRNA synthetase, putative (Trypanosoma cruzi (strain CL Brener)) (UniProt Q4DSP6); assay: Trypanosoma cruzi tyrosyl tRNA synthetase (TcYRS) _High Tyrosine SOP; assay type: functional; details: 30 µM; also: in the data most compounds retested in dose-response had high values
# T4 sequence (whole entry): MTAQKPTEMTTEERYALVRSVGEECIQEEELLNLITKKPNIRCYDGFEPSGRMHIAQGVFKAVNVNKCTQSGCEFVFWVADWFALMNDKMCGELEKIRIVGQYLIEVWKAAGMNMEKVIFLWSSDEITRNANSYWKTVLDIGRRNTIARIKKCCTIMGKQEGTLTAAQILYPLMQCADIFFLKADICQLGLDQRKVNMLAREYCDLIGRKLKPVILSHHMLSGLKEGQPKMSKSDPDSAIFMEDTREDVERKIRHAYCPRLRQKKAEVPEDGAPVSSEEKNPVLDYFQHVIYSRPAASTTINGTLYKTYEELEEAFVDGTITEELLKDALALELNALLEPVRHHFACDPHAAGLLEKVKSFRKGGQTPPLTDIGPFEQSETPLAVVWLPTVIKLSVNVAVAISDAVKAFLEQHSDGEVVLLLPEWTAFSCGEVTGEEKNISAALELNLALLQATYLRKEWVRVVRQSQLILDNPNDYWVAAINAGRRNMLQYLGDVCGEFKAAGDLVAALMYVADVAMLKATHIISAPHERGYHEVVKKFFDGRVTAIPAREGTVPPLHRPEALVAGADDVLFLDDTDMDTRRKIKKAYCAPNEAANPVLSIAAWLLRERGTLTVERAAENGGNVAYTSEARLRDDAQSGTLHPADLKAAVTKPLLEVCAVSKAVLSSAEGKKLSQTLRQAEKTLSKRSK
# [10] = molecular target: T4, Tyrosyl-tRNA synthetase, putative (Trypanosoma cruzi (strain CL Brener)); assay: Trypanosoma cruzi tyrosyl tRNA synthetase (TcYRS) SOP; assay type: functional; details: 30 µM
# [11] = molecular target: Chromo domain-containing protein 1 (Saccharomyces cerevisiae (strain ATCC 204508 / S288c) (Baker's yeast)) (UniProt P32657); assay: ScCHD-1 Enzyme Inhibition Assay; assay type: functional; details: 30 µM; also: in the data most compounds retested in dose-response had high values
# Sequence of Chromo domain-containing protein 1 (Saccharomyces cerevisiae (strain ATCC 204508 / S288c) (Baker's yeast)) (P32657 whole entry, the tested form may be a part): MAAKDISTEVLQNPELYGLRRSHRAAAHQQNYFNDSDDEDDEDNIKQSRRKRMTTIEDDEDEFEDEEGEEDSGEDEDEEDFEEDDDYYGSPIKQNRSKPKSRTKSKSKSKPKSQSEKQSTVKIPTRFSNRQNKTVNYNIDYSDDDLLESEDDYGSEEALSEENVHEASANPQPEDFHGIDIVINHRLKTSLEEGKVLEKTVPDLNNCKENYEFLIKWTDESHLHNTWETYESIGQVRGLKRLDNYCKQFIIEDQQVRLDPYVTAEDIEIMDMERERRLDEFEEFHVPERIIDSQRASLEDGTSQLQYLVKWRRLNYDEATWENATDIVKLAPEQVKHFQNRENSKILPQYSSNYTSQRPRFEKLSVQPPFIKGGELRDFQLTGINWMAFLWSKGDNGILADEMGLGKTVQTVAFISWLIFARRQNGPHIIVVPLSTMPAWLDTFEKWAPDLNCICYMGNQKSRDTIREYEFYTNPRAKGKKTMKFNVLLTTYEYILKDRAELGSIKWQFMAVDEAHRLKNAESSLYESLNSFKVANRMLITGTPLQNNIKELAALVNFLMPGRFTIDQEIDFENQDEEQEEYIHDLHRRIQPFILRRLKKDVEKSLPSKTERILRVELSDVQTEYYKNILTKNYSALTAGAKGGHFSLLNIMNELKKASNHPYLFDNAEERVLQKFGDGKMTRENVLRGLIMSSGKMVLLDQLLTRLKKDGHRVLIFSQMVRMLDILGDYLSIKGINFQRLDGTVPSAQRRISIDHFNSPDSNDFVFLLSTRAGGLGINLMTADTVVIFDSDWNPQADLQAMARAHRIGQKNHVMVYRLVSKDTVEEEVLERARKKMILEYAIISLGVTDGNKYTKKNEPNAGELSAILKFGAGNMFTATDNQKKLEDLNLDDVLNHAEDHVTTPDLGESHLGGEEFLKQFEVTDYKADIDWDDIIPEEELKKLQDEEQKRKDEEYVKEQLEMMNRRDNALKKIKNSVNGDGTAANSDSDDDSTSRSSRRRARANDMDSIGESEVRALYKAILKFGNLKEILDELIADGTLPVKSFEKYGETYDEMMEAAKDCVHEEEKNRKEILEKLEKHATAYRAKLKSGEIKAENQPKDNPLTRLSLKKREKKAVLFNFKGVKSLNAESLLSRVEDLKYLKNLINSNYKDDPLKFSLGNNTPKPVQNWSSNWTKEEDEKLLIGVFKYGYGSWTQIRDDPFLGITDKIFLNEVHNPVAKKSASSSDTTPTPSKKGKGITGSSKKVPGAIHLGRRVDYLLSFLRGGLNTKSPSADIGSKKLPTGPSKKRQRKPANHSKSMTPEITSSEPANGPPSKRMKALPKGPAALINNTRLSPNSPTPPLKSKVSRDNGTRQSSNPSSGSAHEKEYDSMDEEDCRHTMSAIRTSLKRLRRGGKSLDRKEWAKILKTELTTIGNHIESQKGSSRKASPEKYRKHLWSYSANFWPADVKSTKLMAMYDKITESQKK
# Sequence of Sialic acid-binding Ig-like lectin 9 (Homo sapiens) (Q9Y336 whole entry): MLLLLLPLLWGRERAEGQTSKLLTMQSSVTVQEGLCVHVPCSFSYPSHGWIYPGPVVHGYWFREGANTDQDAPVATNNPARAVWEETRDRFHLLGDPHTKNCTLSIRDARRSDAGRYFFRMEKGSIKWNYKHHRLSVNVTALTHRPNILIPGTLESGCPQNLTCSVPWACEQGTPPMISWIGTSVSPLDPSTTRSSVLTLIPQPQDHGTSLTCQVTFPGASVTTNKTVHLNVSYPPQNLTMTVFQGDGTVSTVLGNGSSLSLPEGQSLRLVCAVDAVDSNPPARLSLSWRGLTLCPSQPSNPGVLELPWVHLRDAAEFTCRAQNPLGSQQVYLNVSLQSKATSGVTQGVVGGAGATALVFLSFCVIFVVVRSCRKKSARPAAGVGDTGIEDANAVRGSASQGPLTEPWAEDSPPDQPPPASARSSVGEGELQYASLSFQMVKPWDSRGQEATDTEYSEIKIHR
# Sequence of Protein translocase subunit SecA (Escherichia coli (strain K12)) (P10408 whole entry): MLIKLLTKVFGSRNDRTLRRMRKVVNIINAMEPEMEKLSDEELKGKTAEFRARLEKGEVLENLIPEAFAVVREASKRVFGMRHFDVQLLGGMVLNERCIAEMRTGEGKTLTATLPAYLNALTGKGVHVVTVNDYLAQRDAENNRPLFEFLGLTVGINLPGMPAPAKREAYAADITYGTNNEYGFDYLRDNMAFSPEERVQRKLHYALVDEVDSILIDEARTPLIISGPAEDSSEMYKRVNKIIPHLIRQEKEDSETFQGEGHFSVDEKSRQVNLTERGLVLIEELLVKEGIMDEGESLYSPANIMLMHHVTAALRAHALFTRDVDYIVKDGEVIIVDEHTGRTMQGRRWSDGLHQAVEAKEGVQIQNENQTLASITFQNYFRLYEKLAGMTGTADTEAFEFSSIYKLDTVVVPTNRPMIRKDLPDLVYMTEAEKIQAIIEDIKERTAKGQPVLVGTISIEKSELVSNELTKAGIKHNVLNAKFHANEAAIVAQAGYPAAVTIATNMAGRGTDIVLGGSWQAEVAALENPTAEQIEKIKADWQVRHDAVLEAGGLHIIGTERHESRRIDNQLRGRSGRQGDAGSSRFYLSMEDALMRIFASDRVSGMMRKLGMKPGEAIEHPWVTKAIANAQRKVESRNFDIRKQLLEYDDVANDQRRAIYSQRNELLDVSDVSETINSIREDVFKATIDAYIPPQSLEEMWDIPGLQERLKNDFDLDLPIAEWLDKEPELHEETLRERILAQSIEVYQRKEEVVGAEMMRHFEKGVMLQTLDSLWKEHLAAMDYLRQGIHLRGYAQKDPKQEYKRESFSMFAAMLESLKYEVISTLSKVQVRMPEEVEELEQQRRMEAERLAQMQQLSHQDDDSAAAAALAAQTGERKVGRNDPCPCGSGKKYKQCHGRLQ
SMILES,Percent Effect [1] [%],Percent Effect [2] [%],Percent Effect [3] [%],Percent Effect [4] [%],Percent Effect [5] [%],Percent Effect [6] [%],Percent Effect [7] [%],Percent Effect [8] [%],Percent Effect [9] [%],Percent Effect [10] [%],Percent Effect [11] [%]
CC(C)Nc1ncc(CN2C[C@@H](CN3CCC(O)CC3)[C@@H](CO)C2)cn1,-5.5,2.67,-4.76,7.2,2.43,-0.521,12.2,8.53,4.92,11.1,-8.5
CCCc1noc(CCC(=O)NC(C)c2nnc3n2CCCCC3)n1 (stereo unspecified),-0.578,8.11,-6.02,5.58,-2.64,5.21,19.5,3.01,3.23,8.64,-5.75
O=C(CN1CCc2ccccc21)Nc1ccc(OC(F)F)cc1,-2,1.39,0.216,8.48,-2.23,0.883,21.1,8.31,0,-7.69,88.5
CC(CNCc1ccncc1)Oc1ccccn1 (stereo unspecified),-0.77,9.33,-1.66,5.01,0,-15.3,13.9,2.27,4.23,7.69,-10.8
CCc1noc(C2CCN(C(=O)CCn3nc(C)cc3C)CC2)n1,-4.24,18.2,0.146,12.9,8.55,-5.52,14.8,-6.48,8.6,16.1,-7.88
Cc1cc(C(=O)NCc2cccnc2OC(C)C)no1,-2.03,8.11,-0.722,4.58,-5.19,4.41,3.42,27.8,6.4,13.6,-0.257
O=C(c1cnoc1)N1CCC[C@]2(C[C@@H](OCc3ccccn3)CO2)C1,-1.86,21.9,-6.83,23.6,5.56,-1.6,12.8,1.81,6.25,8.64,-6.46
CC(C)(O)CN1CCN(C(=O)c2cc3ccccc3c(=O)[nH]2)CC1,0.132,2.63,5.98,-1.12,-3.6,-2.37,7.57,-8.77,7.45,13,-5.58
O=C(Nc1ccccc1)C1CN(CC2CC2)CC12CCOCC2 (stereo unspecified),-1.55,5.33,7.28,-3.04,-0.579,-8.42,10.4,-0.536,-3.12,-10,-4.82
c1cncc(COCc2nnc3n2CCN(Cc2ccoc2)C3)c1,-1.23,18.2,3.03,9.78,5.21,-8.28,21,8.47,6.45,16.1,0.555
CC(C)c1nccn1C1CCCN(C(=O)c2cccc3c2OCO3)C1 (stereo unspecified),1.99,-46,-3.6,9.39,2.55,-5.61,2.16,9.02,2.46,11.1,-2.9
